From PubChem BioAssay (NCATS)
Inconclusive results are not listed. Values without a mark were called inactive. Calls come from the whole dose curve; as a rule, active = well fitted activation curve with a large enough effect; inconclusive = small, poorly fitted or top-dose-only effect; inactive = flat fitted curve, though single readings scatter. Where a SMILES comes first, the peptide text is derived from it. The star is where a group is joined. PhAc = O=C(Cc1ccccc1)*

test: Primary redox qHTS assay for identification of artifact compounds. (AID 1845223); details: Amplex Red/HRP redox cycling with DTT, fluorescence; series mostly up to 53.8 µM; redox activity (% of DA3003): at the top concentration;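 note: 0% = DMSO and 100% = reference compound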
Procedure, shortened: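 Redox-cycling detection via DTT (250 uM final) oxidation coupled to Amplex Red (25 uM)/HRP (250 mU/mL) in HBSS. 15 min preincubation plus 30 min after DTT, room temperature. Ex/Em 525/598 nm; 4-parameter Hill fit against DMSO and 10 uM DA3003.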

Structure (SMILES) | redox activity (% of DA3003)
Nc1ncnc2c1C(=O)N(c1ccc(C3CCC(CC(=O)O)CC3)cc1)CCO2 (centres undefined) | -6.08%
C[C@@H]1CC[C@]2(C(=O)O)CC[C@]3(C)C(=CCC4[C@@]5(C)C[C@@H](O)[C@@H](O)C(C)(C)C5CC[C@]43C)C2[C@]1(C)O (some centres undefined) | 6.83% [at 25.6 µM]
CCOC(=O)CNC(=O)[C@@H]1CCCN1C(=O)Cc1ccccc1 (PhAc-Pro-Gly-OEt) | -0.785%
CC(C)CC(=O)O[C@@H]1O[C@H](CO)[C@@H](O[C@H]2O[C@H](C)[C@@H](N[C@H]3C=C(CO)[C@@H](O[C@H]4O[C@H](CO)[C@@H](O[C@H]5O[C@H](CO)[C@@H](O[C@H]6O[C@H](CO)[C@@H](O)[C@H](O)[C@H]6O)[C@H](O)[C@H]5O)[C@H](O)[C@H]4O)[C@H](O)[C@H]3O)[C@H](O)[C@H]2O)[C@H](O)[C@H]1O | 4.39% [at 11.5 µM]
CC1(C)C[C@H](O)C[C@@]2(C)[C@H]1[C@H](O)C=C1COC(=O)[C@@]12O | -3.46%
O=C(O)[C@H](Cc1ccccc1)Oc1ccc(-c2ccccc2)cc1 | 14.1%
Cc1ccc(-n2nc(C(C)(C)C)cc2NC(=O)Nc2cc(COc3cccnc3)[nH]n2)cc1 | 1.5%
Cc1cc(CNC(=O)c2cc(C(=O)NCc3ccc(F)c(C)c3)ncn2)ccc1F | -0.996%
COC(=O)[C@@H](NC(=O)[C@H](CC(C)C)NC(=O)N(Cc1ccccc1)C[C@@H](O)[C@H](Cc1ccccc1)NC(=O)OC(C)(C)C)C(C)C | 19.1% [at 11.5 µM]
COC(=O)c1ccccc1O[C@@H]1O[C@H](CO[C@@H]2OC[C@@H](O)[C@H](O)[C@H]2O)[C@@H](O)[C@H](O)[C@H]1O | 4.71% [at 25.6 µM]
CC(=O)NC(C(=O)OC1CCC(C)(C)C2CC=C3C(=O)OCC3C12C)C(C)C (centres undefined) | 4.1%
O=C(O)c1cccc(C(=O)CCC2OC(n3cnc4c(=O)[nH]cnc43)C(O)C2O)c1 (centres undefined) | 2.83% [at 25.6 µM]
C=C1C(=O)O[C@@H]2/C=C(\C)CC/C=C(\C(=O)O[C@@H]3O[C@H](CO)[C@@H](O)[C@H](O)[C@H]3O)CC[C@@H]12 | -8.67% [at 25.6 µM]
CC(=O)OCC(Cc1ccccc1)NC(=O)C(Cc1ccccc1)NC(=O)c1ccccc1 (centres undefined) | 17.4% [at 25.6 µM]
CC(C)(O)C1OC1C1=CC(=O)C2(C)OC2C1O (centres undefined) | -7.67%
C=C1CC[C@@H]2[C@](C)(CO)[C@H](O[C@@H]3O[C@H](CO)[C@@H](O)[C@H](O)[C@H]3O)CC[C@@]2(C)[C@@H]1C/C=C1/C(=O)OC[C@H]1O | -2.76% [at 25.6 µM]
OC[C@@]1(O)CO[C@@H](OC[C@H]2O[C@@H](OCc3ccccc3)[C@H](O)[C@@H](O)[C@@H]2O)[C@@H]1O | -2.38% [at 25.6 µM]
C/C=C/C1OC2=C(C(=O)OC2(C)O)C(O)C1O (centres undefined) | -16%
C=C[C@H]1[C@H](O[C@@H]2O[C@H](CO)[C@@H](O)[C@H](OC(=O)/C=C/c3ccc(O)c(OC)c3)[C@H]2O)OC=C2C(=O)OCC[C@]21O | -17.8% [at 25.6 µM]
COc1ccc(CCC(=O)O)c(O[C@@H]2O[C@H](CO)[C@@H](O)[C@H](O)[C@H]2O)c1 | -13.6%

Structure (SMILES) | redox activity (% of DA3003)
O=C1NC(=O)/C(=C/c2cccc(C(F)(F)F)c2)S1 | 19.6%
CCC(C)(C)C1CCc2c(sc(NC(=O)c3ccc(Br)cc3)c2C#N)C1 (centres undefined) | -4.13%
CC1=CC(=O)[C@]2(O[C@@H]3O[C@@H](C)[C@H](O)[C@@H](O)[C@H]3O)C=CO[C@@H](O[C@@H]3O[C@H](CO)[C@@H](O)[C@H](O)[C@H]3O)[C@H]12 | -5.18% [at 25.6 µM]
CC(=O)O[C@@H]1[C@H](O[C@@H]2O[C@H](CO)[C@@H](O)[C@H](O)[C@H]2O)[C@@H](O[C@@H]2O[C@@H](C)[C@H](O)[C@@H](O[C@@H]3O[C@H](CO)[C@@H](O)[C@H](O)[C@H]3O)[C@H]2O)[C@H](OC(=O)[C@]23CCC(C)(C)C[C@H]2C2=CCC4[C@@]5(C)C[C@H](O)[C@H](O[C@@H]6O[C@H](C(=O)O)[C@@H](O)[C@H](O)[C@H]6O)[C@@](C)(C(=O)O)C5CC[C@@]4(C)[C@]2(C)CC3)O[C@@H]1C (some centres undefined) | -2.45% [at 11.5 µM]
Cc1occc(=O)c1O[C@@H]1O[C@H](CO[C@@H]2OC[C@](O)(CO)[C@H]2O)[C@@H](O)[C@H](O)[C@H]1O | -0.0754% [at 25.6 µM]
CC(O)C1NC(=O)C2CCCN2C1=O (centres undefined) | -13.6% [at 85.7 µM]
COC(=O)C1=COC(O[C@@H]2O[C@H](CO)[C@@H](O)[C@H](O)[C@H]2O)[C@@H]2[C@@](C)(O)[C@@H](OC(=O)/C=C/c3ccccc3)C[C@]12O (some centres undefined) | -2.7% [at 25.6 µM]
Cc1ccc(C)c(S(=O)(=O)n2cnc3ccccc32)c1 | -2.46%
CC(C)(O)C(O)C(=O)OCc1ccc(O[C@@H]2O[C@H](CO)[C@@H](O)[C@H](O)[C@H]2O)cc1 (some centres undefined) | -18.7% [at 25.6 µM]
CCCCCOC(=O)Nc1nc(=O)n(C2O[C@H](C)[C@@H](O)[C@H]2O)cc1F (some centres undefined) | -1.21%
Nc1ccc(-n2nc(C(F)(F)F)cc2C(F)(F)F)cc1 | -10.6%
C=C(C(=O)O)[C@@H]1CC[C@@]2(C)CCC[C@@](C)(O)[C@@H]2C1 | -14.8%
CCC(C)C(=O)O[C@H]1C[C@](C)(O)[C@]23OC(C)(C)[C@H](C[C@H](OC(=O)c4ccccc4)[C@]2(COC(C)=O)[C@H]1OC(=O)C(C)CC)[C@H]3OC(C)=O (some centres undefined) | -10.3% [at 25.6 µM]
CC(CC(C)O[C@@H]1O[C@H](CO)[C@@H](O)[C@H](O)[C@H]1O)OC(=O)/C=C/c1ccc(O)cc1 (some centres undefined) | 7.74% [at 25.6 µM]
O=C(NC1Cc2ccccc2N(C[C@@H](O)CO)C1=O)c1cc2cc(Cl)sc2[nH]1 (some centres undefined) | 1.83%
C=C(CCO)C(=O)OCC1OCC(OC(=O)C(=C)CCO[C@@H]2O[C@H](COC(=O)C(=C)CCO[C@@H]3O[C@H](CO)[C@@H](O)[C@H](O)[C@H]3O)[C@@H](O)[C@H](O)[C@H]2O)C(O)C1O (some centres undefined) | -17.1% [at 25.6 µM]
O=C(O)c1cc(O[C@@H]2O[C@H](CO)[C@@H](O)[C@H](O)[C@H]2O)ccc1O | -10.6%
O=C(Cc1ccc(Cl)cc1)Nc1cnccc1C(=O)O | -0.61%
COc1cc(/C=C/C(=O)O[C@H]2[C@H](O)[C@@H](CO)O[C@@]2(CO)O[C@H]2O[C@H](CO)[C@@H](O)[C@H](O)[C@H]2O)cc(OC)c1O | -1.95% [at 25.6 µM]
